Results filed as inconclusive are left out. Activity calls are given as the source filed them. Rule for the calls, unless noted: active = hit-call score of the fitted dose curve at least 0.9, where 1 is the maximum; inactive = score below 0.9.
How the values were obtained:
[1] = ATG_PBREM_CIS: Attagene CIS-FACTORIAL HepG2 Assay for human Phenobarbital-responsive Enhancer Module (PBREM) (AID 2282955); conditions: HepG2 PBREM cis-reporter, Attagene multiplexed transcription; actives raise or lower the signal
In short: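 After a 24 h incubation with test chemical, transfected HepG2 cells yield total RNA; reporter-specific RT-PCR products are fluorescently labelled, HpaI-digested and resolved by capillary electrophoresis against ROX size standards.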

[2] = target: Paired box protein Pax-6 (Homo sapiens) (UniProt P26367); assay: ATG_Pax6_CIS: Attagene CIS-FACTORIAL HepG2 Assay for human Paired Box 6 (PAX6) (AID 2282956); conditions: HepG2 CIS-FACTORIAL PAX6 reporter transcription, RNA readout; actives raise or lower the signal
Chain of Paired box protein Pax-6 (Homo sapiens) (P26367 whole entry, looked up): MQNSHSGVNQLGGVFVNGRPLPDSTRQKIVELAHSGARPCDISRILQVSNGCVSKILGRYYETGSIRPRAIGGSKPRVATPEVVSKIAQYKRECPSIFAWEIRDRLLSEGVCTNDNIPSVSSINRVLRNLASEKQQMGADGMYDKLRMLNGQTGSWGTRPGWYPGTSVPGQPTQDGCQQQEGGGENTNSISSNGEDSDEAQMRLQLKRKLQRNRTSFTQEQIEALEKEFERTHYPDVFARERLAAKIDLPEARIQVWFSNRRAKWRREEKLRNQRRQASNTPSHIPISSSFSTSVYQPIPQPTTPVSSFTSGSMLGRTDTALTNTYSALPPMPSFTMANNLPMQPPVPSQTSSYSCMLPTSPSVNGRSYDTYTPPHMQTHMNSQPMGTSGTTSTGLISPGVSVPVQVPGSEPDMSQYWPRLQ
In short: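 HepG2 cells transiently transfected with cis-promoter-driven multiplexed reporter units sensing endogenous transcription factor activity; 24 h chemical exposure. Reporter mRNA quantified by RT-PCR, 6-FAM labelling, HpaI digestion and capillary electrophoresis; bidirectional fit versus DMSO baseline.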

[3] = ATG_PXRE_CIS: Attagene CIS-FACTORIAL HepG2 Assay for human Pregnane X Receptor Element (PXRE) (AID 2282957); conditions: HepG2 Attagene CIS-FACTORIAL PXRE reporter, mRNA; actives raise or lower the signal
In short: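 HepG2 cells transiently transfected with cis-element-driven multiplexed reporter units; after 24 h chemical exposure, reporter mRNA measured by RT-PCR, 6-FAM labelling, HpaI digestion and capillary electrophoresis. Bidirectional fitting relative to DMSO.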

[4] = ATG_RORE_CIS: Attagene CIS-FACTORIAL HepG2 Assay for human RAR-related Orphan Receptor Element (RORE) (AID 2282959); conditions: HepG2 Attagene cis-factorial RORE reporter, mRNA; actives raise or lower the signal
In short: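 Fluorescence intensity of reporter-specific cDNA fragments, separated by capillary electrophoresis, gives the signal. Source: HepG2 liver cells transiently transfected with cis-element reporters and exposed 24 h; DMSO-normalized bidirectional fit.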

[5] = ATG_Sox_CIS: Attagene CIS-FACTORIAL HepG2 Assay for human SRY-box transcription factor (SOX) (AID 2282960); conditions: HepG2 Attagene cis-factorial SOX reporter, mRNA; actives raise or lower the signal
In short: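 After 24 h of chemical treatment, transfected HepG2 reporter cells are lysed for total RNA. Transcript levels come from RT-PCR with labelled primer extension and capillary electrophoresis, analysed bidirectionally versus DMSO.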

[6] = target: Transcription factor Sp1 (Homo sapiens) (UniProt P08047); assay: ATG_Sp1_CIS: Attagene CIS-FACTORIAL HepG2 Assay for human Specificity Protein 1 (Sp1) (AID 2282961); conditions: HepG2 Sp1 cis-reporter transcription, actives raise or lower the signal
Chain of Transcription factor Sp1 (Homo sapiens) (P08047 whole entry, looked up): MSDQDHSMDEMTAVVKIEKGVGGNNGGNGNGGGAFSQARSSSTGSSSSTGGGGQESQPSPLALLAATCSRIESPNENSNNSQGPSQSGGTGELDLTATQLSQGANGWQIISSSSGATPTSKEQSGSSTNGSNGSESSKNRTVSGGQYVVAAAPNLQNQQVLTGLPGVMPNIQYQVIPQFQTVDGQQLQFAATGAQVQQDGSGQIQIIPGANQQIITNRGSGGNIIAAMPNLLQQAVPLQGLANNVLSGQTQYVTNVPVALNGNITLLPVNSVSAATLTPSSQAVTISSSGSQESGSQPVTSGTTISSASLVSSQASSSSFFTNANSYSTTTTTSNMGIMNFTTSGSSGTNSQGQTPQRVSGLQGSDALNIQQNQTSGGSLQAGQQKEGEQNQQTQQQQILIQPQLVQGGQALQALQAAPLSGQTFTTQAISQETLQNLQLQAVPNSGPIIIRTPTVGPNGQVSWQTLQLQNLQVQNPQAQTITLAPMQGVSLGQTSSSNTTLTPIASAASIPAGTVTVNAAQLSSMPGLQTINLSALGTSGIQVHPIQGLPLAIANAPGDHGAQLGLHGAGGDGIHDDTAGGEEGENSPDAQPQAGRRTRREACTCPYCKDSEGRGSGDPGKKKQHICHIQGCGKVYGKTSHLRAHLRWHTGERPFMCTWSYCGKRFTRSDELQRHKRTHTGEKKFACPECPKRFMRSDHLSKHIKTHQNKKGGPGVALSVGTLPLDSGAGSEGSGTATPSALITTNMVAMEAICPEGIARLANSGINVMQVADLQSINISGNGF
In short: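 Sp1-driven reporter mRNA, read as capillary electrophoresis fluorescence after RT-PCR, in transiently transfected HepG2 cells dosed for 24 h; signal change in either direction relative to DMSO.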

[7] = ATG_SREBP_CIS: Attagene CIS-FACTORIAL HepG2 Assay for human Sterol Regulatory Element Binding (SREBP) (AID 2282962); conditions: HepG2 Attagene cis-factorial SREBP reporter, mRNA; actives raise or lower the signal
In short: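 HepG2 cells transiently transfected with multiplexed cis-promoter reporter units sensing endogenous transcription factors; reporter mRNA measured 24 h after dosing by RT-PCR, 6-FAM labeling, HpaI digestion and capillary electrophoresis. Bidirectional fit versus DMSO.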

[8] = target: Signal transducer and activator of transcription 3 (Homo sapiens) (UniProt P40763); assay: ATG_STAT3_CIS: Attagene CIS-FACTORIAL HepG2 Assay for human Signal Transducer and Activator of Transcription 3 (STAT3) (AID 2282963); conditions: HepG2, Attagene cis-factorial STAT3 reporter transcription; actives raise or lower the signal
Chain of Signal transducer and activator of transcription 3 (Homo sapiens) (P40763 whole entry, looked up): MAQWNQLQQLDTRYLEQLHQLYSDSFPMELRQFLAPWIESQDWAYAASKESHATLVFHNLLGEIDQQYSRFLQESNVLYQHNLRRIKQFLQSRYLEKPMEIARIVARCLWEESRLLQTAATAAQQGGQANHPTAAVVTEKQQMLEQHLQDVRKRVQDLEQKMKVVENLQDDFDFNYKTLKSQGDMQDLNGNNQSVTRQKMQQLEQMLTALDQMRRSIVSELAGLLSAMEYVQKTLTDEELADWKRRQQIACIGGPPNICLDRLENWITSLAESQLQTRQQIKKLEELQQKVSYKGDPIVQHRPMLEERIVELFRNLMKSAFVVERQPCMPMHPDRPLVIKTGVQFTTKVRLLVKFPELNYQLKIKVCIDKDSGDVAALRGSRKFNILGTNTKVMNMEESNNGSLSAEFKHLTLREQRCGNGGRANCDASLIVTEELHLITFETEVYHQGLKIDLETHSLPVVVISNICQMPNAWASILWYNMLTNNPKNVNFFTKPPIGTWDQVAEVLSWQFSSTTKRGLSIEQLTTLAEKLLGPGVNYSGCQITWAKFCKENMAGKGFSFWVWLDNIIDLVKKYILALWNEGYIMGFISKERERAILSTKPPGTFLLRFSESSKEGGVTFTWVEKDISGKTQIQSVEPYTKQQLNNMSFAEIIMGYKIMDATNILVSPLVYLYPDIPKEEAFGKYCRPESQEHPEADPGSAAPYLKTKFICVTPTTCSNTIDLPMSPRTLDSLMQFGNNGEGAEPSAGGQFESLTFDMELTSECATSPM
In short: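 Endogenous STAT3-responsive cis-element activity was read in transiently transfected HepG2 cells after 24 h treatment. Reporter transcripts were quantified via RT-PCR and capillary electrophoresis, with DMSO as negative control and bidirectional curve fitting.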

[9] = ATG_TA_CIS: Attagene CIS-FACTORIAL HepG2 Assay for human TA Basal Promoter (AID 2282964); conditions: HepG2 Attagene CIS-factorial TA basal promoter reporter; actives raise or lower the signal
In short: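 Transient MRTU transfection of HepG2 preceded 24 h compound exposure. Reporter mRNA levels were then read by RT-PCR with capillary electrophoresis, and this background-control endpoint was fitted bidirectionally to DMSO.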

[10] = ATG_TCF_b_cat_CIS: Attagene CIS-FACTORIAL HepG2 Assay for human T-Cell-Factor with beta-catenin (TCF/b-cat) (AID 2282965); conditions: HepG2 TCF/beta-catenin cis-reporter transcription, actives raise or lower the signal
In short: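 Measured: reporter mRNA in HepG2 transiently transfected with cis-promoter reporter units, 24 h after chemical addition. Fitting was bidirectional, DMSO as negative control.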

[11] = ATG_TAL_CIS: Attagene CIS-FACTORIAL HepG2 Assay for human TAL Basal Promoter (AID 2282966); conditions: HepG2 Attagene cis-factorial TAL promoter reporter; actives raise or lower the signal;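 note: background control endpoint measuring basal TAL promoter reporter mRNA not a specific factor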
In short: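 HepG2 cells transiently transfected with multiplexed cis-promoter reporter units, dosed 24 h. Reporter mRNA quantified by RT-PCR, 6-FAM labelling, HpaI digestion and capillary electrophoresis; TAL basal promoter serves as background control, fitted bidirectionally versus DMSO.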

[12] = ATG_TGFb_CIS: Attagene CIS-FACTORIAL HepG2 Assay for human Transforming Growth Factor (TGF) (AID 2282967); conditions: HepG2 Attagene CIS TGFb reporter, mRNA transcription; actives raise or lower the signal
In short: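 After a 24-hour incubation with compound, transfected HepG2 cells were lysed for RNA; reporter cDNA was amplified, fluorescently end-labeled and separated by CE. DMSO served as baseline for bidirectional fits.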

[13] = ATG_VDRE_CIS: Attagene CIS-FACTORIAL HepG2 Assay for human Vitamin D Receptor Element (VDRE) (AID 2282968); conditions: HepG2 VDRE cis-reporter transcription, actives raise or lower the signal
In short: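 Reporter mRNA induction, quantified by capillary electrophoresis of fluorescently labelled RT-PCR products, was read 24 h after dosing HepG2 cells carrying transiently transfected cis-regulated reporter units; gain or loss relative to DMSO.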

[14] = target: Estrogen receptor (Homo sapiens) (UniProt P03372); assay: ATG_ERa_TRANS: Attagene TRANS-FACTORIAL HepG2 Assay for human Estrogen Receptor alpha (ERa) (AID 2282970; active = hit-call score of the fitted dose curve at least 0.9, where 1 is the maximum); conditions: HepG2 Attagene TRANS ERa GAL4 reporter, mRNA
Chain of Estrogen receptor (Homo sapiens) (P03372 whole entry, looked up, the tested form may be a part): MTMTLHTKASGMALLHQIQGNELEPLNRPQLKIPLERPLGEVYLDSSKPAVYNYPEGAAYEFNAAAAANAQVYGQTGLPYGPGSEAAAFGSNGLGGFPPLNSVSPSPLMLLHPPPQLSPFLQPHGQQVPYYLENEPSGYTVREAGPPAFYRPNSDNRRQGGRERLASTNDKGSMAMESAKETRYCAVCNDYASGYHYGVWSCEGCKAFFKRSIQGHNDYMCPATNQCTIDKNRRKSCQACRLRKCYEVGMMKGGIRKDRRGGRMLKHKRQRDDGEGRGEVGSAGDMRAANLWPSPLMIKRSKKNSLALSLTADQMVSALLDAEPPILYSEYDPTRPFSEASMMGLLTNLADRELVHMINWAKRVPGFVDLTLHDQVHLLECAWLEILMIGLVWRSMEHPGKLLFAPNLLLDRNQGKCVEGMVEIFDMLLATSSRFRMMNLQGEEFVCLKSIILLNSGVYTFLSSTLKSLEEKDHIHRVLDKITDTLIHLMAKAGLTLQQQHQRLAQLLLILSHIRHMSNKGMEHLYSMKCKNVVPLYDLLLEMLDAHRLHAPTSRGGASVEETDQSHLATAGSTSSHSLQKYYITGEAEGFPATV
In short: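 HepG2 cells transiently transfected with multiplexed GAL4-UAS reporter units read out chimeric NR-Gal4 activity. After 24 h compound exposure, reporter mRNA was quantified by RT-PCR, 6-FAM labeling, HpaI digestion and capillary electrophoresis, relative to DMSO.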

[15] = target: X-box-binding protein 1 (Homo sapiens) (UniProt P17861); assay: ATG_Xbp1_CIS: Attagene CIS-FACTORIAL HepG2 Assay for human X-box Binding Protein 1 (XBP1) (AID 2282972); conditions: HepG2 XBP1 cis-element reporter, Attagene multiplex; actives raise or lower the signal
Chain of X-box-binding protein 1 (Homo sapiens) (P17861 whole entry, looked up): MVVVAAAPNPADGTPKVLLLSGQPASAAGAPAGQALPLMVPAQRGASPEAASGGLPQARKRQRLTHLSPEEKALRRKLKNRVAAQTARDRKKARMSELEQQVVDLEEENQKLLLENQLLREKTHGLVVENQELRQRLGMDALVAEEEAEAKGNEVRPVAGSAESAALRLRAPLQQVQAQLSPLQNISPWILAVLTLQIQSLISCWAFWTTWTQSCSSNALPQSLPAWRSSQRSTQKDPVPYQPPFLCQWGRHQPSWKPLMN
In short: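 HepG2 cells transiently transfected with multiple cis-element reporter units report endogenous TF activity; 24 h exposure, then reporter mRNA measured by RT-PCR, 6-FAM labelling, HpaI digestion and capillary electrophoresis. Bidirectional fitting versus DMSO.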

[16] = ATG_M_19_TRANS: Attagene TRANS-FACTORIAL HepG2 Assay for M19 Transcription Factor (Internal Marker) (AID 2282974; active = hit-call score of the fitted dose curve at least 0.9, where 1 is the maximum); conditions: HepG2 Attagene TRANS-FACTORIAL M19 internal marker reporter
In short: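 Measured here: internal-marker reporter transcript from HepG2 cells transfected with MRTUs, harvested at 24 h. cDNA PCR products were 6-FAM labelled by primer extension, cut with HpaI for 2 h at 37 C, and resolved by CE.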

[17] = ATG_PPRE_CIS: Attagene CIS-FACTORIAL HepG2 Assay for human Peroxisome Proliferator-activated Response Element (PPRE) (AID 2282958); conditions: HepG2 PPRE cis-element reporter, Attagene transcription factor profiling; actives raise or lower the signal
In short: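 Multiplexed reporter transcription units under cis-regulatory promoters were transfected into HepG2 cells to capture endogenous factor activity. A 24 h incubation preceded RNA isolation and fluorescent RT-PCR fragment analysis.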

[18] = target: Nuclear receptor subfamily 1 group I member 3 (Homo sapiens) (UniProt Q14994); assay: ATG_CAR_TRANS: Attagene TRANS-FACTORIAL HepG2 Assay for human Constitutive Androstane Receptor (CAR) (AID 2282969; active = hit-call score of the fitted dose curve at least 0.9, where 1 is the maximum;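 note: activators raise reporter mRNA above DMSO so AC50 marks induction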); conditions: HepG2 Attagene TRANS-FACTORIAL CAR reporter
Chain of Nuclear receptor subfamily 1 group I member 3 (Homo sapiens) (Q14994 whole entry, looked up, the tested form may be a part): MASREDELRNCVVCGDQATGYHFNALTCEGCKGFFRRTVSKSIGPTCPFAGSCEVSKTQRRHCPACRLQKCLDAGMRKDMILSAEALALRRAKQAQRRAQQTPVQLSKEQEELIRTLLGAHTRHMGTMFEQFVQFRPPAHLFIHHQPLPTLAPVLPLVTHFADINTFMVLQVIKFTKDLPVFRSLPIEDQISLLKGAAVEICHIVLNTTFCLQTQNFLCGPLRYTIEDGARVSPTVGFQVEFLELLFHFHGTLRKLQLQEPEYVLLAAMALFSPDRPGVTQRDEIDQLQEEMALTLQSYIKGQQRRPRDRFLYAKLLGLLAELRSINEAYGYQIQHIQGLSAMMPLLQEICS
In short: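 Readout is reporter mRNA induction, quantified by fluorescent primer extension and capillary electrophoresis after RT-PCR. Cells were HepG2 transiently carrying chimeric NR-Gal4 constructs with GAL4-UAS reporters, treated for 24 h; activity scored upward from DMSO.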

[19] = ATG_GAL4_TRANS: Attagene TRANS-FACTORIAL HepG2 Assay for GAL4 (Internal Marker) (AID 2282976; active = hit-call score of the fitted dose curve at least 0.9, where 1 is the maximum); conditions: HepG2 Attagene TRANS GAL4 internal marker reporter
In short: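 Background-control readout: GAL4-UAS reporter transcript in transiently transfected HepG2 cells after 24 h compound exposure. Measured by RT-PCR, 6-FAM primer extension, HpaI digest and capillary electrophoresis; gain-of-signal fit versus DMSO.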

[20] = target: Steroid hormone receptor ERR1 (Homo sapiens) (UniProt P11474); assay: ATG_ERRa_TRANS: Attagene TRANS-FACTORIAL HepG2 Assay for human Estrogen-Related Receptor alpha (ERRa) (AID 2282971; active = hit-call score of the fitted dose curve at least 0.9, where 1 is the maximum); conditions: HepG2 Attagene TRANS reporter, ERRa transactivation
Chain of Steroid hormone receptor ERR1 (Homo sapiens) (P11474 whole entry, looked up, the tested form may be a part): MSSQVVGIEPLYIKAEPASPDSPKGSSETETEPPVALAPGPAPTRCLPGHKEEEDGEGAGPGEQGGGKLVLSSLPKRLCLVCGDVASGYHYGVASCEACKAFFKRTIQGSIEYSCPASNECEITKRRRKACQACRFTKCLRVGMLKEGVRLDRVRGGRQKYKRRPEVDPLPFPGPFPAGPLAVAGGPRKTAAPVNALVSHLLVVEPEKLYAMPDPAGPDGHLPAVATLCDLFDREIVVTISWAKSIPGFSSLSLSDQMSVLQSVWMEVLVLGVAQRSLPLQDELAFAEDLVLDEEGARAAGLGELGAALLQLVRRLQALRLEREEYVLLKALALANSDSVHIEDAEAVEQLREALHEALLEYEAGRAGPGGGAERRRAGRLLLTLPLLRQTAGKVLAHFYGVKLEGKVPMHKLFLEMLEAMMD
In short: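 HepG2 cells transiently transfected with GAL4-UAS reporter units and chimeric NR-Gal4 constructs; after 24 hour compound incubation, reporter mRNA quantified by RT-PCR, fluorescent labelling and capillary electrophoresis, gain of signal versus DMSO.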

Measured: AC50

CCCCCc1cccc(=O)o1
active: [3] 25.1 µM
not listed: [17] | [18] | [19] | [20]
inactive: all other assays above

CC(=O)C1C(=O)C=C(C)OC1=O (centres undefined)
not listed: [4] | [13] | [14] | [19] | [20]
inactive: all other assays above

CC(=O)c1cccnc1
not listed: [14] | [17] | [18] | [19] | [20]
inactive: all other assays above

CC(=O)c1ccc(O)cc1
active: [3] 100 µM
not listed: [4] | [16] | [20]
inactive: all other assays above

CC(=O)c1ccc2ccccc2c1
active: [14] 42.4 µM
not listed: [4] | [10] | [20]
inactive: all other assays above

CCC(C)COC(=O)CC(C)C (centres undefined)
not listed: [13] | [17] | [20]
inactive: all other assays above

CCCCCCCCCOS(=O)(=O)O
active: [17] 24 µM | [14] 20.1 µM
not listed: [4] | [10] | [15] | [16] | [18] | [19] | [20]
inactive: all other assays above

O=C(O)c1cc2ccccc2cc1O
active: [3] 54.4 µM
not listed: [16] | [17] | [19]
inactive: all other assays above

CC(C)OB(OC(C)C)OC(C)C
not listed: [14] | [17] | [20]
inactive: all other assays above

Brc1cc(Br)cc(Br)c1
active: [3] 100 µM | [12] 100 µM | [13] 65 µM
not listed: [11] | [16] | [17] | [19]
inactive: all other assays above

CC(C)N(c1ccccc1)C(C)C
not listed: [9] | [15] | [16] | [17] | [19] | [20]
inactive: all other assays above

CCO[Si](CC)(OCC)OCC
active: [3] 2.33 µM | [12] 160 µM
not listed: [10] | [11] | [14] | [16] | [17] | [18] | [20]
inactive: all other assays above

C=CC(C)(CCC=C(C)C)OC(=O)CC (centres undefined)
active: [3] 31 µM
not listed: [9] | [17] | [20]
inactive: all other assays above

Reference: PubChem BioAssay (EPA / NIEHS)
